Where “and” joins values, the source holds several entries; their conditions need not be identical. Equal values may be shown once. Results filed as inconclusive are left out. Unmarked numbers belong to inactive results. Calls of active or inactive are those of the source. The call rests on the fitted dose curve; in most records, active means well fitted cell-killing curve with a large enough effect; inconclusive means small, poorly fitted or top-dose-only effect, or effect the other way; inactive means no such curve, though single readings can be large or run the other way.
Potency means the concentration at half of the fitted maximal effect.

The test can be described thus: Viability qHTS for spleen associated tyrosine kinase inhibitor (SYKi) drug resistant MV4-11 cells (AID 1963824). Further: nearly all actives have a fitted effect of over 35% in size. The following applies: SYKi-resistant MV4-11 viability, CellTiter-Glo, 72 h; series mostly up to 45 µM; viability, % of control: at the top concentration. The text has this: Department of Medicine, Hematology/Oncology
University Hospital Frankfurt, Germany.
Trials have shown promising clinical activity of the selective SYK inhibitor entospletinib in patients with high expressing HOXA9/MEIS1 acute leukemias. As the development of resistance mechanisms is a common problem in the use of targeted drugs, we performed a chemical library screen to identify drug sensitivities in SYK inhibitor resistant AML cells. […] Glucocorticoids are potent immunosuppressants which work in part by inhibiting the transcription of cytokine genes.
Described herein is a viability screen to look for activity in the SYK inhibitor drug resistant cell line against four NCATS compound libraries (MIPE 5.0, NPC, NPACT, and Kinase) totaling 11372 compounds. Active hits were reacquired for confirmation and further secondary assay testing.
SEQUENCE No. (e.g., 1, 2, 3, etc.); […] (e.g., Cells, Incubation, Reagent, etc.); VALUE; DESCRIPTION.
1; Media; 2uL; white, solid-bottom Corning assay plate.
2; Compounds; 23nL; Echo acoustic dispenser.
3; Cell; 5uL; 500 cells per well.
4: Incubation; 72hr; 37 C, 5% CO2, 95% humidity.
5; Reagent; 3uL; CellTiter-Glo reagent (Promega).
6; Incubation; 10min; room temperature.
7; Detection; Luminescence; ViewLux plate reader (PerkinElmer).
NOTES (numbers refer to Sequence numbers above
1. Quantitative high-throughput screening (qHTS) of small molecule compounds was conducted on drug resistant SYKi MV4-11 cell line.
2. Twenty-three nanoliter of small molecule compounds were added to each assay plates using the Echo acoustic dispenser (Beckman Coulter).
3. Cells were seeded into the assay plates at a final density of 500 cells in 5uL of media per well using the Multidrop Combi dispenser.
4. Plates were covered with stainless steel gasketed lids and incubated for 72 hours at standard cell culture conditions.
5. Viability was assessed by adding 3uL of CellTiter-Glo detection reagent (Promega).
6. Plates were covered with gasket lids and incubated for 10 minutes at room temperature.
7. Luminescence was measured on a ViewLux plate reader (PerkinElmer).
Turning to `C[C@@H]1O[C@@H](O[C@@H]2CO[C@@H](O[C@H]3CC[C@@]4(C)C(CC[C@]5(C)C4CC=C4[C@@H]6CC(C)(C)CC[C@]6(C(=O)O[C@@H]6O[C@H](CO)[C@@H](O)[C@H](O)[C@H]6O)CC[C@]45C)[C@]3(C)CO)[C@H](O)[C@H]2O[C@@H]2O[C@H](CO)[C@@H](O)[C@H](O)[C@H]2O)[C@H](O)[C@H](O)[C@H]1O` (stereo not given in full), the viability, % of control is 62.6% [at 9.25 µM].

On to `O=C(/C=C/c1ccc(O)c(O)c1)O[C@H]1[C@H](OC2CCCCC2O)O[C@H](CO)[C@@H](O)[C@@H]1O` (stereo not given in full), for which the “viability, % of control” value is 61.8% [at 17.3 µM].

Turning to `CN1CCCN(C(c2ccccc2)c2ccc(Cl)cc2)CC1` (stereo not given), the Potency was 16.8 µM (active). For the compound `C[C@@H]1C[C@@H](O)[C@@]23CO[C@]2(CO)CCC[C@@H]3[C@@]12C[C@@H](c1ccoc1)OC2=O`, the “viability, % of control” value was 88.1%. On the same count and under the same terms, under `NC/C=C/C(=O)O` stands 94.9%. `C=C(C)[C@H]1CC[C@]2(C(=O)O)CC[C@]3(C)C(CCC4[C@@]5(C)CCC(=O)C(C)(C)C5CC[C@]43C)C12` (stereo not given in full): the Potency was 1.42 µM (active). As for `CN(C)CCOC(C)(c1ccccc1)c1ccccn1` (stereo not given), the “viability, % of control” value was 71.8%. With `CN1CCN(Cc2ccc(-c3cnc4[nH]cc(-c5ccc6[nH]ccc6c5)c4c3)cc2)CC1`, the Potency is 0.146 µM (active). With `Cc1ccc(N)cc1O`, the Potency was 9.69 µM (active). Consider `Oc1ccc([C@H]2COc3cc(O)ccc3C2)cc1`, for which the Potency is 13 µM (active). In the case of `O=C1CCCC2=C1C1(CCCC1)N=C(Nc1nc3ccccc3o1)N2`, the Potency is 3.66 µM (active). For the compound `CC(C)=CCC[C@](C)(O)[C@H]1CC[C@]2(C)[C@@H]1[C@H](O)CC1[C@@]3(C)CC[C@H](O)C(C)(C)C3[C@@H](O[C@@H]3O[C@H](CO)[C@@H](O)[C@H](O)[C@H]3O[C@@H]3OC[C@@H](O)[C@H](O)[C@H]3O)C[C@]12C` (stereo not given in full), the “viability, % of control” value is 103% [at 17.3 µM]. On to `C[C@@H]1O[C@@H](O[C@H]2[C@@H]3C=CO[C@@H](O[C@@H]4O[C@H](CO)[C@@H](O)[C@H](O)[C@H]4O)[C@@H]3[C@@]3(CO)O[C@@H]23)[C@H](OC(=O)/C=C/c2ccc(O)c(O)c2)[C@H](O)[C@H]1O`, for which the “viability, % of control” value was 78.8% [at 17.3 µM].

For the compound `CSc1nc(N)cc(Oc2ccc(-c3nc(Nc4cccc(C(F)(F)F)c4)n[nH]3)cc2)n1`, the Potency is 1.03 µM (active).

As to `N#Cc1ccc2[nH]c(O)c(-c3ccc(CN4CCOCC4)cn3)c2c1`, the “viability, % of control” value is 89.1%. On to `CCn1c(=O)c(-c2ccn[nH]2)cc2c(C)nc(N)nc21`, for which the Potency was 2.91 µM (active). In the case of `Cc1ccc(C(N)=O)cc1Nc1nccc(-c2cn(C(C)C)c3cnccc23)n1`, the Potency was 0.0517 µM (active). As to `O=C(c1ccco1)N1CCNCC1`, the “viability, % of control” value is 92.4%. For `CC(C)(C)c1cc(Br)cc([C@H](CC(=O)O)NC(=O)CNC(=O)c2cc(O)cc(NC3=NCC(O)CN3)c2)c1` (stereo not given in full), the “viability, % of control” value was 106%. As to `CN(C)C(=O)Oc1cccc([N+](C)(C)C)c1`, the “viability, % of control” value is 92%. Take `Oc1ccc(-c2cnc3ccc(NCc4ccco4)nn23)cc1`: the Potency is 0.092 µM (active). Consider `CC1CCC2(C(=O)O)CCC3(C)C(=CCC4C5(C)CCC(O)C(C)(CO)C5CCC43C)C2C1(C)O` (stereo not given), for which the “viability, % of control” value is 76.7% [at 17.3 µM].

As to `O=C(NC(NC(=S)Nc1ccc(F)c([N+](=O)[O-])c1)C(Cl)(Cl)Cl)C(c1ccccc1)c1ccccc1` (stereo not given), the Potency is 3.26 µM (active). As for `COC(=O)c1ccc2c(c1)nc(NC(=O)c1ccccc1)n2CCCc1ccccc1`, the “viability, % of control” value was 97%. As to `N#Cc1c(C2CCNCC2)cc(-c2c(O)cccc2OCC2CC2)nc1N`, the Potency is 6.61 µM (active). As to `CCCCCOc1ccc(-c2cc(-c3ccc(C(=O)N[C@H]4C[C@@H](O)[C@@H](O)NC(=O)C5[C@@H](O)[C@@H](C)CN5C(=O)C([C@H](O)CC(N)=O)NC(=O)C([C@H](O)[C@@H](O)c5ccc(O)c(OS(=O)(=O)O)c5)NC(=O)C5C[C@@H](O)CN5C(=O)C([C@@H](C)O)NC4=O)cc3)no2)cc1` (stereo not given in full), the “viability, % of control” value was 82.9% [at 17.3 µM].

In the case of `CC(C)(O)C(=O)N1CCN(c2ccc(C(F)(F)F)c(C3=C(c4c[nH]c5ccccc45)C(=O)NC3=O)c2)CC1`, the Potency was 0.366 µM (active).

Turning to `N=C1CCCN1Cc1[nH]c(=O)[nH]c(=O)c1Cl`, the “viability, % of control” value was 98.1%. Regarding `COC(=O)C1=CO[C@@H](O[C@@H]2O[C@H](CO)[C@@H](O)[C@H](O)[C@H]2O)[C@H]2[C@@H]1[C@H](O)[C@H](O)[C@]2(C)O`, the “viability, % of control” value was 88.7% [at 17.3 µM]. In the case of `COc1cc2nccc(Oc3ccc(NC(=O)Nc4cc(C)on4)c(Cl)c3)c2cc1OC`, the Potency is 0.833 µM (active). Consider `CCN(CC)Cc1ccc2cc(COC(=O)Nc3ccc(C(=O)NO)cc3)ccc2c1`, for which the Potency was 206 nM (active) and 372 nM (active). As to `O=C1CC2(CCCC2)[C@H](O)C(=O)N1CCCCN1CCN(c2ncccn2)CC1`, the “viability, % of control” value is 75.7%. As to `CC(C)(C)c1nnc(NS(=O)(=O)c2ccccc2)s1`, the “viability, % of control” value is 98.4%.

Consider `Cc1ccc(NC(=O)c2cccc(C(C)(C)C#N)c2)cc1Nc1ccc2ncn(C)c(=O)c2c1`, for which the Potency is 1.48 µM (active). `CC(C)Oc1ccc(-c2nn([C@@H](C)c3oc4ccc(F)cc4c(=O)c3-c3cccc(F)c3)c3ncnc(N)c23)cc1F`: the Potency is 11.8 µM (active). `COc1cc(N2CCC(N3CCN(C)CC3)CC2)ccc1Nc1ncc(Cl)c(Nc2ccccc2S(=O)(=O)C(C)C)n1`: the Potency is 116 nM (active) and 209 nM (active). For `C[C@@H]1O[C@@H](O[C@H]2[C@H](O)[C@@H](O)[C@H](OC(=O)[C@]34CCC(C)(C)C[C@H]3C3=CCC5[C@@]6(C)CC[C@H](O[C@@H]7O[C@H](C(=O)O)[C@@H](O)[C@H](O)[C@H]7O)C(C)(C)C6CC[C@@]5(C)[C@]3(C)CC4)O[C@@H]2CO)[C@H](O)[C@H](O)[C@H]1O` (stereo not given in full), the viability, % of control is 75.6% [at 9.25 µM]. As for `CC1CCc2cc(F)cc3c(=O)c(C(=O)O)cn1c23` (stereo not given), the Potency was 6.68 µM (active).

In the case of `O=S(=O)(c1cccc2c(Cl)cccc12)N1CCCNCC1`, the Potency is 20.6 µM (active). Turning to `C/C=C(\C)C(=O)OC[C@H]1O[C@@H](O[C@H]2[C@@H](O[C@H]3O[C@H](CO)[C@@H](O)[C@H](O)[C@H]3O[C@@H]3O[C@H](CO)[C@@H](O)[C@H](O)[C@H]3O)O[C@H](COC(=O)/C(C)=C/C)[C@@H](O)[C@@H]2O)[C@H](O)[C@@H](O)[C@@H]1O`, the viability, % of control was 79.8% [at 9.25 µM].

For the origin of these results see PubChem BioAssay (NCATS).
